A short description of assay [1]: NCI Yeast Anticancer Drug Screen. Data for the rad50 strain (AID 155).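 Further: 0% = growth of vehicle-only cultures of the same strain.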 As to conditions: S. cerevisiae rad50 strain growth inhibition, active compounds read high. A digest of the protocol: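 DNA repair mutant yeast, compound exposure, growth read-out; inhibition is taken relative to vehicle.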
Assay [2] in a line: NCI Yeast Anticancer Drug Screen. Data for the mec2-1 strain (AID 157). As to conditions: S. cerevisiae mec2-1 strain, active compounds read high. The procedure, abridged:
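Cells of the genetically defined mec2-1 yeast strain are incubated with test compound. Inhibition of growth is calculated against vehicle-treated controls.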

A short description of assay [3]: NCI Yeast Anticancer Drug Screen. Data for the sgs1 mgt1 strain (AID 161).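 Further: 0% = growth of cultures given vehicle only.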 As to conditions: S. cerevisiae sgs1 mgt1 strain, active compounds read high. The procedure, abridged: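 Read-out: growth inhibition vs vehicle controls. Cells: mutant yeast strain deficient in DNA damage repair.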
The nature of assay [4]: NCI Yeast Anticancer Drug Screen. Data for the cln2 rad14 strain (AID 165).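 Further: 0% = growth equal to vehicle treated cultures.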 As to conditions: S. cerevisiae cln2 rad14 strain, active compounds read high. A digest of the protocol:
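The screen exposed genetically defined yeast (cln2 rad14) to test compounds and scored growth inhibition relative to vehicle-treated controls.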

The nature of assay [5]: NCI Yeast Anticancer Drug Screen. Data for the bub3 strain (AID 167). As to conditions: S. cerevisiae bub3 mutant strain, active compounds read high. The procedure, abridged: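 In this screen, a yeast mutant lacking normal mitotic checkpoint function is challenged with compound. Relative growth versus vehicle gives the inhibition value.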
Assay [6] is described as follows: NCI Yeast Anticancer Drug Screen. Data for the mlh1 rad18 strain (AID 175). The settings on record: S. cerevisiae mlh1 rad18 strain growth inhibition, active compounds read high. The procedure, abridged: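 Compound-treated yeast growth, normalised to vehicle controls. Strain bears defined DNA repair mutations.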
Where [7] appears, read: at 5.0 µM (retest, dose inferred, filed as 0.5).
Setting [8] is: at 50.0 µM (retest, dose inferred, filed as 5.0).

SMILES strings stand for the structures. The panel holds about 79,000 compounds, 15% with a hit somewhere; the sample as a whole holds those more often. Values without a mark were called inactive. The source made the active and inactive calls. No stated cut-off is given here; in the data, active means growth inhibition above about 70%; inactive means the rest.

`CCCC/C(=C\c1cc(Cl)c(O)c(Cl)c1)C(=O)O`: the growth inhibition in assay [1] (setting [7]) is 4%; in assay [1] (setting [8]) it was 79% (active); in assay [1] (at 50.0 µM), 59.5%; in assay [2] (setting [7]) it was 2%; in assay [2] (setting [8]), 79% (active); in assay [2] (at 50.0 µM), 70.8% (active). Besides, the growth inhibition is 2% in assay [3] (setting [7]); 82% (active) in assay [3] (setting [8]); 71.8% (active) in assay [3] (at 50.0 µM); -5% in assay [4] (setting [7]); 76% (active) in assay [4] (setting [8]); 72.4% (active) in assay [4] (at 50.0 µM). Also, the growth inhibition is 1% in assay [5] (setting [7]); 79% (active) in assay [5] (setting [8]); 56% in assay [5] (at 50.0 µM); -16% in assay [6] (setting [7]); 85% (active) in assay [6] (setting [8]); 87.5% (active) in assay [6] (at 50.0 µM).
As for `CCOC(=O)c1ccc(C(C)C)cc1`, the growth inhibition in assay [1] (setting [7]) is 3%; in assay [1] (setting [8]), 96% (active); in assay [1] (at 50.0 µM), 40.5%; in assay [2] (setting [7]) it was 3%; in assay [2] (setting [8]) it was 100% (active); in assay [2] (at 50.0 µM), 79.6% (active). Besides, the growth inhibition is 3% in assay [3] (setting [7]); 94% (active) in assay [3] (setting [8]); 55.5% in assay [3] (at 50.0 µM); -1% in assay [4] (setting [7]); 97% (active) in assay [4] (setting [8]); 21.6% in assay [4] (at 50.0 µM). The growth inhibition in assay [5] (setting [7]) is 4%; in assay [5] (setting [8]), 99% (active); in assay [5] (at 50.0 µM), 84.3% (active); in assay [6] (setting [7]) it was 4%; in assay [6] (setting [8]) it was 96% (active); in assay [6] (at 50.0 µM) it was 62.1%.
Take `CC1=C(C2CO2)C(=O)C(C)=C(C2CO2)C1=O` (configuration not stated): the growth inhibition is 68% in assay [1] (setting [7]); 100% (active) in assay [1] (setting [8]); 99.6% (active) in assay [1] (at 50.0 µM); 40% in assay [2] (setting [7]); 100% (active) in assay [2] (setting [8]); 99.5% (active) in assay [2] (at 50.0 µM). Further, the growth inhibition in assay [3] (setting [7]) is 43%; in assay [3] (setting [8]), 99% (active); in assay [3] (at 50.0 µM), 99.5% (active); in assay [4] (setting [7]) it was 59%; in assay [4] (setting [8]), 99% (active); in assay [4] (at 50.0 µM), 99.5% (active). Further, the growth inhibition was 43% in assay [5] (setting [7]); 99% (active) in assay [5] (setting [8]); 98.2% (active) in assay [5] (at 50.0 µM); 60% in assay [6] (setting [7]); 99% (active) in assay [6] (setting [8]); 99.5% (active) in assay [6] (at 50.0 µM).
As for `COc1cc2c(cc1O)-c1c(cnn1-c1ccc([N+](=O)[O-])cc1)CCC2`, the growth inhibition was 7% in assay [1] (setting [7]); 56% in assay [1] (setting [8]); 79% (active) in assay [1] (at 50.0 µM); 4% in assay [2] (setting [7]); 27% in assay [2] (setting [8]); 91.9% (active) in assay [2] (at 50.0 µM). Also, the growth inhibition in assay [3] (setting [7]) is 4%; in assay [3] (setting [8]), 38%; in assay [3] (at 50.0 µM), 85.6% (active); in assay [4] (setting [7]), 3%; in assay [4] (setting [8]), 52%; in assay [4] (at 50.0 µM) it was 73% (active). Further, the growth inhibition was 0% in assay [5] (setting [7]); 3% in assay [5] (setting [8]); 93.2% (active) in assay [5] (at 50.0 µM); 17% in assay [6] (setting [7]); 71% (active) in assay [6] (setting [8]); 94.8% (active) in assay [6] (at 50.0 µM).
For the molecule `C/C=C/c1cc2c(cc1O)CC[C@@H]1[C@@H]2CC[C@]2(C)[C@@H](O)CC[C@@H]12`, the growth inhibition was 25% in assay [1] (setting [7]); 97% (active) in assay [1] (setting [8]); 89% (active) in assay [1] (at 50.0 µM); 12% in assay [2] (setting [7]); 98% (active) in assay [2] (setting [8]); 92% (active) in assay [2] (at 50.0 µM). The growth inhibition is 11% in assay [3] (setting [7]); 97% (active) in assay [3] (setting [8]); 90.7% (active) in assay [3] (at 50.0 µM); 6% in assay [4] (setting [7]); 97% (active) in assay [4] (setting [8]); 92.7% (active) in assay [4] (at 50.0 µM). For the same molecule, the growth inhibition was 22% in assay [5] (setting [7]); 99% (active) in assay [5] (setting [8]); 91.3% (active) in assay [5] (at 50.0 µM); 24% in assay [6] (setting [7]); 97% (active) in assay [6] (setting [8]); 86.7% (active) in assay [6] (at 50.0 µM).
Turning to `CCN(CC)CCCCCCNc1cc(C)cc2cccnc12`, the growth inhibition in assay [1] (setting [7]) is 7%; in assay [1] (setting [8]), 59%; in assay [1] (at 50.0 µM), 65.9%; in assay [2] (setting [7]), 7%; in assay [2] (setting [8]) it was 61%; in assay [2] (at 50.0 µM), 19.9%. In addition, the growth inhibition in assay [3] (setting [7]) is 20%; in assay [3] (setting [8]) it was 81% (active); in assay [3] (at 50.0 µM), 74% (active); in assay [4] (setting [7]) it was 9%; in assay [4] (setting [8]) it was 52%; in assay [4] (at 50.0 µM) it was 72.8% (active). The growth inhibition in assay [5] (setting [7]) was 14%; in assay [5] (setting [8]), 76% (active); in assay [5] (at 50.0 µM) it was 18.9%; in assay [6] (setting [7]) it was 10%; in assay [6] (setting [8]), 74% (active); in assay [6] (at 50.0 µM), 59.6%.
Regarding `C/C=C\C=N\NC(N)=S`, the growth inhibition is 4% in assay [1] (setting [7]); 5% in assay [1] (setting [8]); 8.9% in assay [1] (at 50.0 µM); -3% in assay [2] (setting [7]); 5% in assay [2] (setting [8]); 83.7% (active) in assay [2] (at 50.0 µM). The growth inhibition was 3% in assay [3] (setting [7]); 6% in assay [3] (setting [8]); -17.4% in assay [3] (at 50.0 µM); 3% in assay [4] (setting [7]); -3% in assay [4] (setting [8]); -24.6% in assay [4] (at 50.0 µM). The growth inhibition in assay [5] (setting [7]) is 2%; in assay [5] (setting [8]), 7%; in assay [5] (at 50.0 µM), -2.1%; in assay [6] (setting [7]), 2%; in assay [6] (setting [8]) it was 1%; in assay [6] (at 50.0 µM) it was 28.6%.
As to `Clc1ccc(Oc2nc(Cl)nc3[nH]ncc23)cc1`, the growth inhibition in assay [1] (setting [7]) was 7%; in assay [1] (setting [8]) it was 35%; in assay [1] (at 50.0 µM), 38%; in assay [2] (setting [7]), 4%; in assay [2] (setting [8]) it was 58%; in assay [2] (at 50.0 µM), 30.6%. Further, the growth inhibition in assay [3] (setting [7]) is 11%; in assay [3] (setting [8]) it was 78% (active); in assay [3] (at 50.0 µM), 72.9% (active); in assay [4] (setting [7]), 8%; in assay [4] (setting [8]), 32%; in assay [4] (at 50.0 µM), -4.85%. In addition, the growth inhibition is 7% in assay [5] (setting [7]); 37% in assay [5] (setting [8]); 18.4% in assay [5] (at 50.0 µM); 10% in assay [6] (setting [7]); 68% in assay [6] (setting [8]); 40.1% in assay [6] (at 50.0 µM).
With `S=C(Nc1ccccn1)c1ccccn1`, the growth inhibition in assay [1] (setting [7]) was -3%; in assay [1] (setting [8]) it was 9%; in assay [1] (at 50.0 µM) it was 23.9%; in assay [2] (setting [7]), 6%; in assay [2] (setting [8]) it was 21%; in assay [2] (at 50.0 µM) it was 50.3%. In addition, the growth inhibition in assay [3] (setting [7]) was 2%; in assay [3] (setting [8]), 43%; in assay [3] (at 50.0 µM), 69%; in assay [4] (setting [7]), -11%; in assay [4] (setting [8]), -7%; in assay [4] (at 50.0 µM) it was 18.6%. Also, the growth inhibition in assay [5] (setting [7]) was 3%; in assay [5] (setting [8]), 33%; in assay [5] (at 50.0 µM) it was 55.8%; in assay [6] (setting [7]), 3%; in assay [6] (setting [8]) it was 46%; in assay [6] (at 50.0 µM) it was 51.4%.

Values taken from PubChem BioAssay (NCI).
